Shown are actives, neighbours in structure and some others; about 1.2% of the full set was active somewhere.
CIT2-GFP yeast – alters CIT2-GFP fluorescence in TOR pathway yeast screen. S. cerevisiae CIT2-GFP strain, flow cytometry, 3 h; 100 means same as DMSO wells. GFP response vs DMSO, % at 10 µM. 0.065% of 320,000 active;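 active = GFP response relative to DMSO above a set limit, near the screen mean plus 3 SD, cut at about 150% in these data; inconclusive = Fewer than 70 cells measured for a yeast strain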;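 note: ratio of well median GFP fluorescence to mean of DMSO wells on the plate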
MEP2-GFP yeast – modulators of TOR pathway MEP2-GFP in S. cerevisiae | S. cerevisiae MEP2-GFP strain, flow cytometry GFP, 3 h; 100% = DMSO control level | GFP response vs DMSO, % at 10 µM | 0.51% of 330,000 active;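 active = GFP response versus DMSO above a set limit, roughly screen mean plus 3 SD, cut at about 180% in these data; inconclusive = fewer than 70 cells counted for a yeast strain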;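 note: median GFP fluorescence of the barcode-gated MEP2-GFP cells per well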
DSG3 Ab inh – inhibitors of pemphigus antibody binding to human desmoglein-3. P32926. DSG3-coupled beads, scFv-anti-DSG3-GFP binding, flow cytometry; stronger effect = lower value. binding (percent of control), % at 10 µM. 0.48% of 310,000 active. AID 588358;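 active = binding more than 3 SD below its plate's average and above zero; inconclusive = below that plate limit but binding exactly zero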;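 note: hits lower antibody fragment binding to DSG3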
LAP4 TOR yeast – alters LAP4-GFP fluorescence in TOR pathway yeast screen; S. cerevisiae LAP4-GFP multiplex, flow cytometry GFP, 3 h; median GFP as percent of DMSO wells; GFP response vs DMSO, % at 10 µM; 0.34% of 320,000 active;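 active = GFP response vs DMSO above a set limit, about the screen mean plus 3 SD, cut at about 150% in these data; inconclusive = under 70 cell events counted for the yeast strain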
RPL19A-GFP yeast – alters RPL19A-GFP fluorescence in TOR pathway yeast screen; 0.3% of 330,000 active; S. cerevisiae RPL19A-GFP strain, flow cytometry, 3 h; stronger effect = lower value; percent response vs DMSO, % at 10 µM; AID 2025;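 active = percent response vs DMSO below 50%; inconclusive = fewer than 70 events counted for the yeast strain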;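 note: median channel GFP fluorescence of the barcoded RPL19A-GFP strain; ratio of sample median GFP to plate DMSO average so 100% = DMSO; lower means less RPL19A-GFP as with rapamycin TOR inhibition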
AGP1-GFP MLPCN – yeast TOR pathway AGP1-GFP modulation | S. cerevisiae AGP1-GFP multiplex flow cytometry, 3 h; GFP as percent of DMSO wells | GFP response vs DMSO, % at 10 µM | 0.02% of 320,000 active | AID 2066;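 active = GFP response relative to DMSO above a set limit, near screen average plus 3 SD, cut at about 150% in these data; inconclusive = fewer than 70 cells counted for the yeast strain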;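 note: median GFP channel fluorescence of the gated AGP1 strain per well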
* marks the source's active call; other numbers are inactive results; ? = inconclusive; nt = not tested or not shown; [ ] = another dose, or the depositor's remark.

SMILES	CIT2-GFP yeast	MEP2-GFP yeast	DSG3 Ab inh	LAP4 TOR yeast	RPL19A-GFP yeast	AGP1-GFP MLPCN
COc1ccc(OC)c(N=c2ssnc2Cl)c1	82	92	101	131	92	92
CCCCOc1ccccc1Cn1c(=O)oc2ccccc21	?	178*[may fluoresce violet]	103	106	73	nt
CC(C)(C)c1ccc(C(=O)Nc2ccccc2NC(=O)c2ccco2)cc1	95	94	105	88	93	96
O=C(CCC(=O)N(CC(=O)NC1CCCC1)c1ccc(F)cc1)Nc1nccs1	112	109	48*	95	104	104
CCOc1ccccc1-c1c2cc(O)c(=O)cc-2oc2cc(O)c(O)cc12	nt	nt	96	nt	nt	nt
C/C(CC(=O)Nc1cc(C)ccn1)=N\NC(=O)c1cccc(F)c1	91	183*	nt	93	70	14
C/C(=N\NC(=S)NC1CCCCC1)c1ccccc1	97	98	83*	103	100	96
CCOC(=O)C1CCN(S(=O)(=O)c2ccc(CNC(=O)c3ccccc3)s2)CC1	95	101	112	99	102	96
CN(C)c1ccc(N=Cc2nc(-c3ccccc3)oc2OC(=O)c2cccc(Br)c2)cc1	106	109	96	98	102	97
CCOc1ncccc1C(=O)OCC(=O)NCCc1ccccc1	?	245*[may fluoresce violet]	105	57	58	?
COCCOC(=O)c1sc2nc[nH]c(=O)c2c1C	100	97	100	101	90	108
Nc1ncnc2c1CCC2	?	213*[may fluoresce violet]	103	102	60	28
Cc1ccccc1OCC(=O)Nc1ccccc1C(=O)NC1CC1	94	96	111	95	92	88
CN1CCN(CC(=O)N2CCn3c4c(c5cc(C6CCCCC6)ccc53)CCCC42)CC1 (configuration not stated)	89	104	109	169*	91	99
O=C(O)c1ccc2c3c(cccc13)C(=O)N(c1ccccc1)C2=O	104	97	16*	104	97	106
Cn1cc(/C=N/NC(=O)c2cccc([N+](=O)[O-])c2)c2ccccc21	92	104	25*	94	100	98
CCC(=O)c1ccc(OCC(=O)Nc2cccc(S(=O)(=O)N3CCCCCC3)c2)cc1	nt	nt	102	nt	nt	nt
Cc1ccc(CNC(=O)COC(=O)Cc2ccc(-c3ccccc3)cc2)cc1	90	61	93	76	98	83
O=C(COC(=O)Cc1ccc(-c2ccccc2)cc1)NCc1ccc(F)cc1	92	106	19*	105	100	94
COc1cc(OC)cc(N(C(=O)C2COc3ccccc3O2)C(C(=O)NC2CCCCC2)c2ccc(O)cc2)c1 (configuration not stated)	101	92	76*	88	104	93
COc1ccccc1CNC(=O)CN(C)S(=O)(=O)c1ccc(Br)s1	?	?	110	?	21*[may fluoresce violet]	?
O=C(Nc1ccccc1NC(=O)c1ccco1)c1ccccc1	?	495*[may fluoresce violet]	93	76	41*[may fluoresce violet]	?
CC(=O)OCC(=O)Nc1cc(S(=O)(=O)N2CCCCCC2)ccc1Cl	98	104	71*	104	103	101
CCn1c(=O)c(C(=O)Nn2c(C)nc3ccccc3c2=O)c(O)c2ccccc21	122	101	106	96	52	75
O=C(CN1CCN(c2ccc(O)cc2)CC1)Nc1ccc(S(=O)(=O)N2CCCC2)cc1	100	97	73*	93	94	97
SMILES	CIT2-GFP yeast	MEP2-GFP yeast	DSG3 Ab inh	LAP4 TOR yeast	RPL19A-GFP yeast	AGP1-GFP MLPCN
O=C(O)CCn1nc(-c2ccc(F)cc2)cc(Cc2ccccc2)c1=O	94	107	101	100	101	94
COc1ccc(-c2cn3c(C)c(C(=O)NC(C)(C)C)sc3n2)cc1	89	102	109	110	97	93
COc1cccc(C(=O)NCCS(=O)(=O)NCc2ccccn2)c1	101	102	100	100	101	108
CC1CCN(C(=O)Cn2c3ccc(F)cc3c3nc4n(c(=O)c32)CCCS4)CC1	96	98	nt	95	98	98
Cc1cccc(NC(=O)CS(=O)(=O)c2cn(CC(=O)N3CCOCC3)c3ccccc23)c1	?	187*[may fluoresce violet]	91	70	43*[may fluoresce violet]	?
CC1(C)CC(=O)C=C(c2cc3ccccc3s2)C1	102	99	85*	100	104	103
Cn1c(C(=O)OCC(=O)NCc2cccs2)cc2sccc21	95	94	40*	93	92	95
CCn1c(N2CCN(S(=O)(=O)c3ccc(Cl)cc3)CC2)nc2ccccc21	104	126	-37*	112	90	104
Nc1nc(-c2ccccc2)c(C(=O)Nc2ccccc2)s1	?	?	104	133	16*[may fluoresce violet]	?
COc1cc(C(C)=O)ccc1OCC(=O)NCCCn1nc(C)cc1C	99	109	108	109	105	110
Nc1nc(SCC(=O)N2CCCc3ccccc32)n[nH]1	102	98	99	96	98	97
CC1CCCN(CCCNC(=O)C2CCN(S(=O)(=O)N3CCC4(CC3)OCCO4)CC2)C1 (configuration not stated)	105	120	104	86	47*	18
Cc1cnccc1CN(C)C(=O)C1CCC(=O)N(Cc2ccccc2F)C1 (configuration not stated)	?	121	?	76	32*[may fluoresce violet]	?
O=C(COC(=O)C1CCC1)Nc1cc(S(=O)(=O)N2CCCCC2)ccc1Cl	87	95	90	85	89	91
COc1ccccc1N1CCN(c2cc(=O)n(Cc3ccc(F)cc3)c(=O)[nH]2)CC1	124	117	69*	110	99	109
O=c1c2cc(F)ccc2sn1-c1ccc(F)cc1	108	96	49*	120	97	99
O=C(O)c1cc(NC(=O)c2ccco2)cc(NC(=O)c2ccco2)c1	103	108	101	94	107	103
CC(C)NC(=O)C1CCN(Cc2cccc(Oc3ccccc3)c2)CC1	99	103	106	93	105	100
COc1cc(CNc2ccccc2)c([N+](=O)[O-])cc1OC	97	103	99	96	96	94
O=C(CSc1cccc[n+]1[O-])NC1CCCCC1	104	89	105	99	93	101

Screens deposited in PubChem by NMMLSC.
